Compound activity (PubChem)
L major viab = Leishmania major promastigote growth inhibition, primary screen. Leishmania major promastigotes, resazurin fluorescence viability. inhibition, % at 10 µM. hit rate 9% among 200,000; in the data active = inhibition above about 50%;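 note: promastigotes grown with compound for 44 hours at 28 °C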
PTEN del growth = growth suppression of PTEN-null HCT116, primary screen, cell-based, CellTiter-Glo; HCT116 PTEN-null viability, 60 h; active compounds read low; viability, % at 10 µM; hit rate 1.2% among 140,000; AID 827, 2007;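 active = viability at or below a set limit, 4 SD under the median of all tested compounds, cut at about 3.7% in these data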;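 note: PTEN knockout HCT116 line with beta catenin targeted HCT116 as companion control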
bCat KO growth = primary screen for growth suppressors in beta-catenin knockout HCT116 cells (colon tumor, human) | HCT116 beta-catenin knockout viability, CellTiter-Glo, 60 h; active compounds read low | viability, % at 10 µM | hit rate 1.5% among 140,000 | AID 818, 2007;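 active = viability at or under a set limit, the compound median less 4 SD, cut at about 6% in these data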
ROMK primary = ROMK potassium channel modulators, primary screen, cell-based, thallium flux, MLSMR library; ATP-sensitive inward rectifier potassium channel 1 (Homo sapiens), P48048; Tet-inducible ROMK, thallium flux fluorescence; actives lie on both sides; B-score at 10 µM; hit rate 2% among 130,000;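 active = signal ratio slope over the read window, or its plate-corrected B-score, at least 3 SD from the plate mean, either direction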;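 note: B-score of the F/F0 ratio slope over 7 to 12 s after thallium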
Insulin prom inh = inhibitors of insulin promoter-driven GFP, primary screen, imaging, TRM-6 cells (human fetal islet line), eGFP reporter, cell count; reporter expression induced with tamoxifen; inhibition, % at 2 µM; hit rate 0.9% among 130,000;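 active = inhibition above the mean plus 3 SD, with well images judged a real hit on visual review, cut at about 60% in these data, passing the limit was not always enough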
p97 ATPase inh = inhibitors of human p97 ATPase, primary screen, biochemical | AID 1481, 2009 | recombinant p97 ATPase, Kinase-Glo ATP luminescence, 3 h | Transitional endoplasmic reticulum ATPase (Homo sapiens), P55072 | hit rate 0.42% among 220,000 | inhibition, % at 8 µM; in the data active = inhibition above about 15%
Target sequence (P55072 whole entry, looked up): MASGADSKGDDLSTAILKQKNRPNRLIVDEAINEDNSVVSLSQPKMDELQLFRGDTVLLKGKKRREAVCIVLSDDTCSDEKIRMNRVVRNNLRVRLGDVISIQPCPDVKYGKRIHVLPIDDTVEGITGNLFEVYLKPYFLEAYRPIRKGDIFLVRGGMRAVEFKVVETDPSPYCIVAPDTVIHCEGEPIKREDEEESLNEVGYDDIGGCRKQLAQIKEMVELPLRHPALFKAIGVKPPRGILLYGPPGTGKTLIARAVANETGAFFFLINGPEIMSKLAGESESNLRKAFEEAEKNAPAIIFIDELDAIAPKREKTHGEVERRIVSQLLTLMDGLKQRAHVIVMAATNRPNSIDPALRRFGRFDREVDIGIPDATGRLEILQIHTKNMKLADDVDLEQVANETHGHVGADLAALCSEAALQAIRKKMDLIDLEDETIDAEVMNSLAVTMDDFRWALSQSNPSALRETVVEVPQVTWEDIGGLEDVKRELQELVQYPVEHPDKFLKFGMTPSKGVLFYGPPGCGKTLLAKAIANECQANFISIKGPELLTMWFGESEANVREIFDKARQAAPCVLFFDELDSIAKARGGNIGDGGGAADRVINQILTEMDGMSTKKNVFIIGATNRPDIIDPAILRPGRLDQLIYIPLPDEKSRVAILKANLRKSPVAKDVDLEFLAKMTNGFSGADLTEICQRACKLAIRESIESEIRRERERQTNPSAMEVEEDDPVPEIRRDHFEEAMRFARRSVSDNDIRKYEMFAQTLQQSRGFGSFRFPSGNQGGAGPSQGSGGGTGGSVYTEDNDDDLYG
A number is an active result; n = inactive; x = no result given. Rows were chosen to be rich in hits. Some 10% of all compounds tested hit in one or more screens of this group.

SMILES	L major viab	PTEN del growth	bCat KO growth	ROMK primary	Insulin prom inh	p97 ATPase inh
O=C1CC(c2ccccc2)C(C(=O)Nc2ccccc2F)N1 (stereo unspecified)	n	n	n	n	n	n
COc1ccc(/C=C2\SC(=O)N(CCNC(=O)C3CC4C=CC3C4)C2=O)cc1 (stereo unspecified)	96	x	x	n	n	n
CCCCc1nc2sc3c(=O)n(N)cnc3c2c2c1CCC2	n	x	x	n	x	n
COC(=O)c1cccc(NC(=O)CSc2nnc(C)n2Cc2ccccc2)c1	n	n	n	n	n	n
COc1cc(CNCCc2ccc(F)cc2)ccc1OCc1ccc(Cl)nc1	100	n	n	n	n	n
CC(C)c1ccccc1NC(=S)NC(C)c1ccccc1 (stereo unspecified)	97	n	n	x	n	n
CCN(CC)c1ccc(/C=N/NC(=O)CCC(=O)NCc2ccccc2)c(O)c1	98	n	n	x	n	n
CN(C)S(=O)(=O)c1cc(NC(=O)Cn2ccsc2=N)ccc1Cl	n	x	x	n	x	n
O=C(CSC1=NC(=O)C(c2ccccc2)C(=O)N1)Nc1cccc(Cl)c1 (stereo unspecified)	n	n	n	n	n	n
CCCC(=O)NC(c1ccco1)c1cc(Cl)c2cccnc2c1O (stereo unspecified)	n	n	6.0	x	n	n
O=C1C(N2CCOCC2)=C(n2nnc3ccccc32)C(=O)c2ccccc21	100	2.1	2.0	n	n	n
O=C(Nc1cccn(Cc2ccc(F)cc2)c1=O)NC1CCCCC1	83	n	n	x	n	n
Cn1c(C(=O)NCCN2CCN(c3ccccc3F)CC2)cc2c(=O)n(C)c3ccccc3c21	51	n	n	x	x	n
COc1ccc(C2NC(=S)NC3=C2CCc2cc(OC)ccc23)cc1 (stereo unspecified)	63	n	n	n	x	n
CN1CCN(C(=S)NC(=O)c2ccc(S(=O)(=O)N3CCOCC3)cc2)CC1	n	x	x	n	x	n
COc1ccc(-c2c3c(=O)n(C)c(=O)n(C)c3cn2C2CCCCC2)cc1	n	n	n	x	n	n
COc1ccc(N2CCN(C(=O)CSc3nc4[nH]ncc4c(=O)n3-c3cccc4ccccc34)CC2)cc1	n	x	x	n	n	n
COC(=O)c1ccccc1NC(=O)NC1CCN(Cc2ccccc2)CC1	n	n	n	x	n	n
CN(c1cccc(NC(=O)CN(c2ccc(Cl)c(Cl)c2)S(=O)(=O)c2ccccc2)c1)S(C)(=O)=O	n	n	n	n	n	n
COc1ccc(C(=O)/C=C/c2ccc(OC3CSC3)cc2)cc1OC	n	n	n	n	n	n
Cc1ccc(CN2CCN(Cc3nc(C(C)C)cs3)CC2CCO)cc1 (stereo unspecified)	74	x	x	n	x	n
Nc1nnc(-c2cc3c(ccc4ccccc43)oc2=O)s1	80.5	x	x	x	x	n
C/C(CC(=O)Nc1ccc(N(C)C)cc1)=N\NC(=O)Cc1csc(N)n1	75	n	n	n	n	n
Cc1ccc(C(=O)c2sc(Nc3ccccc3)c(C#N)c2N)cc1	74	n	n	x	n	n
COc1cc(C=Nc2cccc(C)c2)c(O)c([N+](=O)[O-])c1	68	n	n	n	n	n
SMILES	L major viab	PTEN del growth	bCat KO growth	ROMK primary	Insulin prom inh	p97 ATPase inh
CCOCCCNC(=S)NCCNc1nc2c(C)cccc2cc1C#N	n	n	n	x	n	n
Cc1[nH]c(=O)c(C(=O)/C=C/c2ccccc2F)c2c1CCCC2	100	3.4	3.9	n	x	n
C=CCn1c(N)c(C(=O)OC(C)CC)c2nc3ccccc3nc21 (stereo unspecified)	100	n	n	x	n	n
CCn1c(CNc2nc3ccccc3n2C(C)C)nc2ccccc21	100	n	n	x	n	n
CCC(/C=C1\Sc2ccc(OC)cc2N1CC)=C\c1sc2ccc(OC)cc2[n+]1CCCS(=O)(=O)[O-]	100	x	x	n	n	n
Cc1[nH]c(=O)[nH]c(=O)c1CSCC(=O)OCC(=O)Nc1ccccn1	x	x	x	x	x	n
CN(c1cccc(NC(=O)CN(c2ccc(C34CC5CC(CC(C5)C3)C4)cc2)S(C)(=O)=O)c1)S(C)(=O)=O	90	2.0	1.9	n	n	n
CCc1ccc(C(=O)COC(=O)c2cccnc2Cl)cc1	n	x	x	x	n	n
CCOc1ccc2nc(C)cc(Nc3ccc4c(c3)OCCO4)c2c1	100.7	0.8	0.7	x	n	n
N#CC1=C(N)SC(N)=C(C#N)C1c1ccc([N+](=O)[O-])cc1	n	n	n	n	n	n
CC(=O)Oc1ccc(N(c2ccccc2)S(=O)(=O)c2ccc(C)cc2)cc1	n	x	x	n	n	n
CC(=O)Nc1ccc(S(=O)(=O)Nc2cccn(Cc3ccc(C)cc3)c2=O)cc1	n	x	x	n	n	n
COc1ccc(S(=O)(=O)Nc2ccccn2)c(C)c1C	n	n	n	n	n	n
CC(C)n1c(NCc2nc3ccccc3n2C)nc2ccccc21	60	n	n	x	n	n
OC(COc1ccc2cc(Br)ccc2c1)CN1CCOCC1 (stereo unspecified)	60	n	n	n	n	n
C=CCc1cc(Cl)ccc1OCCCNCCO	98	x	x	x	x	n
CSc1ccccc1C(=O)NCc1ccccc1C	n	x	x	n	x	n
COc1ccc(-n2c(NCCN(C)C)nc3sc4c(c3c2=O)CCCCC4)cc1	58	n	n	n	n	n
CCCC(C)C1C(C#N)=C(N)Oc2cc(C)oc(=O)c21 (stereo unspecified)	n	x	x	n	n	n
COc1ccc(NCC(=O)Nc2cc(S(=O)(=O)N3CCOCC3)ccc2N2CCOCC2)c(OC)c1	x	x	x	x	x	n
O=C(c1ccc(F)cc1)N1CCN(c2ccc([N+](=O)[O-])c(N3CCOCC3)c2)CC1	57	n	n	x	n	n
CCOc1ccc(N2C(=O)CS/C2=N/NC(=O)COc2ccc3ccccc3c2)cc1	99	n	n	x	n	n
O=C(O)CCSc1nc(C(F)(F)F)cc(=O)n1-c1ccccc1	n	n	n	x	n	n
CS(=O)(=O)Nc1cccc2cccnc12	80	n	n	n	x	n
O=[N+]([O-])c1cccc(CSc2nnc(Cc3ccccc3)n2-c2ccc(F)cc2)c1	n	n	n	n	n	n
SMILES	L major viab	PTEN del growth	bCat KO growth	ROMK primary	Insulin prom inh	p97 ATPase inh
CC(C)C(c1nnnn1Cc1ccccc1)N1CCN(Cc2ccco2)CC1 (stereo unspecified)	n	n	n	x	x	n
Cc1ccc(C)c(N2CCN(C(=O)C3CCN(S(=O)(=O)c4cccc5nsnc45)CC3)CC2)c1	n	n	n	x	n	n
COc1ccc(CC2(CO)CCN(Cc3cnn(C)c3C)CC2)cc1	n	x	x	n	x	n
CCOC(=O)/C=C(\C)Sc1cc(O)c2ccccc2c1O	x	x	x	x	x	36.0
Cn1c(=O)n(C)c2cc([N+](=O)[O-])c(N3CCN(S(C)(=O)=O)CC3)cc21	n	n	n	n	n	n
COc1cc(/C=N/n2cnnc2)ccc1OCc1ccc(C)cc1	96.2	n	n	n	n	n
CC1=NN(c2ccccc2)C(=O)/C1=C/c1ccc[nH]1	n	n	n	n	n	n
c1ccc(CN2CCN(c3nc4ccccc4c4ccccc34)CC2)cc1	n	n	n	n	n	n
